Measurements: paper PMC5540273 (PLoS ONE, 2017)

Columns and labels:
Settings in all cases: concentration: 1 μM,replicates: in singlicate; n = 1
EPHA7 = system: EPHA7
EPHA8 = system: EPHA8
EPHB1 = system: EPHB1
EPHB2 = system: EPHB2
EPHB3 = system: EPHB3
EPHB4 = system: EPHB4
EPHB6 = system: EPHB6
ERBB2 = system: ERBB2
ERBB3 = system: ERBB3
ERBB4 = system: ERBB4
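Further: KINOMEscan kinase panel screen.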

| Structure (SMILES) | %Inh (EPHA7) [%] | %Inh (EPHA8) [%] | %Inh (EPHB1) [%] | %Inh (EPHB2) [%] | %Inh (EPHB3) [%] | %Inh (EPHB4) [%] | %Inh (EPHB6) [%] | %Inh (ERBB2) [%] | %Inh (ERBB3) [%] | %Inh (ERBB4) [%] |
| --- | --- | --- | --- | --- | --- | --- | --- | --- | --- | --- |
| Cl.c1ccc(Oc2ccc(Nc3ccnc4cc(-c5ccc(CN6CCNCC6)o5)ccc34)cc2)nc1 [GW567142] | 0 | 10 | 0 | 0 | 0 | 4 | 96.2 | 92 | 97 | 42 |
| C[C@@H]1CCN(C(=O)N2CCCC2)C[C@@H]1N(C)c1ncnc2[nH]ccc12 | 0 | 0 | 0 | 5 | 26 | 0 | 34 | 10 | 0 | 7 |
| Cn1ccc2ncnc(Oc3ccc(NC(=O)Nc4cncc(C(F)(F)F)c4)c(Cl)c3)c21 | 74 | 95.4 | 45 | 82 | 37 | 35 | 66 | 24 | 0 | 2 |
| Cc1ccc(CC(=O)N2CCc3cc(-c4cn(C)c5ncnc(N)c45)ccc32)cc1 [GSK2634758] | 4 | 13 | 7 | 0 | 0 | 10 | 53 | 0 | 10 | 18 |
| NC(=O)Nc1sc(-c2ccc(F)cc2)cc1C(N)=O [GW789449] | 0 | 0 | 24 | 0 | 14 | 20 | 64 | 15 | 54 | 3 |
| C[C@@H](Oc1cc(-n2cnc3ccc(-c4ccncc4)cc32)sc1C(N)=O)c1ccccc1Cl [GSK483724] | 14 | 23 | 26 | 0 | 9 | 10 | 0 | 14 | 0 | 41 |
| CNC(=O)c1ccccc1Nc1nc(Nc2cccc(CS(C)(=O)=O)c2)ncc1C.O=CO [GSK1520489] | 96.6 | 96.2 | 99.9 | 88 | 9 | 91.6 | 92.8 | 92.1 | 3 | 98.2 |
| Cc1n[nH]c2cc(Nc3ccnc(Nc4cccc(CN5CCOCC5)c4)n3)ccc12 [GW682569] | 0 | 9 | 19 | 13 | 12 | 11 | 87 | 27 | 12 | 43 |
